# Experimental data published in PubChem BioAssay (NCATS).
# Inconclusive results are not listed. Entries that show only a call come without a potency. Calls of active or inactive are those of the source. Unless noted, the call rests on the fitted dose curve; in most records, active means well fitted curve in the direction sought with a large enough effect; inconclusive means small, poorly fitted or top-dose-only effect, or another doubt; inactive means no such curve, though single readings can be large; an effect the other way counts as inactive or inconclusive.
# Assays:
# [1] = molecular target: Nuclear receptor subfamily 1 group I member 3 (Homo sapiens) (UniProt Q14994); assay: Primary qHTS for antagonist of constitutive androstane receptor (CAR) against the NCATS DSHEA and TCM libraries (AID 1794836);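 further: HepG2 cells stably expressing hCAR with CYP2B6 luciferase reporter stimulated by CITCO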
# Procedure, shortened: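 HepG2-CYP2B6-hCAR cells, attached 5 h, given compounds plus CITCO agonist […], incubated 24 h at 37 C. Luciferase luminescence read, multiplexed with CellTiter-Fluor viability (Ex/Em 405/540 nm).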
# [2] = molecular target: Cytochrome P450 2C9 (Homo sapiens) (UniProt P11712); assay: qHTS for inhibitors of CYP2C9 against the NCATS DSHEA and TCM libraries (AID 1919973);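 further: luminogenic pro-luciferin CYP2C9 substrate turned into luciferin with NADPH regeneration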
# Procedure, shortened: (§1)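 Light output from converted D-luciferin reports remaining CYP activity. Compounds preincubate with enzyme and substrate for 15 min; NADPH regeneration (1x final) runs the reaction for 30-45 min.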
# [3] = molecular target: Cytochrome P450 2C19 (Homo sapiens) (UniProt P33261); assay: qHTS for inhibitors of CYP2C19 against the NCATS DSHEA and TCM libraries (AID 1919974);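 further: luminescence from luciferin released by CYP2C19 oxidation of a pro-luciferin substrate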
# Procedure, shortened: as §1
# [4] = Dual reporter qHTS for agonist of Pregnane X Receptor (hPXR) against the NCATS DSHEA and TCM libraries: Fluorescence readout (AID 1920058)
# Procedure, shortened: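 Measures viability of the PXR reporter HepG2 line by protease-substrate fluorescence (405/540 nm), taken 1 h after CellTiter-Fluor addition. Substances are tested as concentration series over a ~24 h exposure, with rifampicin as agonist control.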
# [5] = molecular target: Nuclear receptor subfamily 1 group I member 2 (Homo sapiens) (UniProt O75469); assay: Dual reporter qHTS for agonist of Pregnane X Receptor (hPXR) against the NCATS DSHEA and TCM libraries: Luminescence readout (AID 1920059)
# Procedure, shortened: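 hPXR-Luc HepG2 cells, 2000/well in 5% charcoal-stripped FBS medium, attached 5 h, then exposed 24 h at 37C to compounds. Viability by CellTiter-Fluor, then luciferase luminescence with ONE-Glo.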
# [6] = Cell Proliferation Assay against the TMD8 Cell Line (AID 651645); details: TMD8 DLBCL cell line proliferation/viability; at 46.1 µM (top of the series);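 further: cells exposed to compound for 48 h before reading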
# Procedure, shortened: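 Viability by CellTiter-Glo after 48 h compound exposure of 500 log-phase TMD8 cells per well (RPMI, 5% FBS). Percent activity scaled between DMSO (100%) and 9.2 uM final bortezomib (0%).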
# [7] = Cell Proliferation Assay against the HBL1 Cell Line (AID 651646); details: HBL1 DLBCL cells; at 46.1 µM (top of the series);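 further: cells exposed to compound for 48 h before reading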
# Procedure, shortened: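 HBL1 ABC DLBCL cells, 500/well in RPMI with 5% FBS, treated for 48 h at 37C. Viability read by CellTiter-Glo luminescence, normalized to DMSO as 100% and 9.2 uM bortezomib as 0%.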
# [8] = Cell Proliferation Assay against the TMD8 Cell Line (Caspase readout at 8 hrs) (AID 651713); details: TMD8 lymphoma cells, caspase activation luminescence; further: potency means the concentration at half of the fitted maximal effect
# Procedure, shortened: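 Percent activity derived from Caspase-Glo signal, DMSO set to 0% and bortezomib (9.2 uM final) to 100%. TMD8 cells were exposed to compound for 8 h in RPMI with 5% FBS.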
# [9] = molecular target: Tyrosine-protein kinase Yes (Homo sapiens) (UniProt P07947); assay: qHTS for small molecule inhibitors of Yes1 kinase: Primary Screen (AID 686947); further: nearly all actives have a fitted effect of over 60% in size
# Procedure, shortened: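 ADP-Glo luminescence readout; final 4 nM Yes1, 0.1 mM ATP, 0.3 mg/mL poly(E4Y), Tris pH 7.5, MgCl2, DTT, Brij-35. 20 min compound preincubation, 60 min reaction at RT. Normalized to DMSO wells with and without enzyme.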
# [10] = qHTS for small molecule inhibitors of Yes1 kinase: Counter Assay (AID 686950);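 further: no kinase present so only ADP-Glo detection of a fixed ADP amount is tested; luminescence from ADP-Glo reporting ADP in a fixed ATP and ADP mixture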
# Procedure, shortened: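 Enzyme-free detection counter-screen: compounds preincubated 20 min in buffer, then 0.08 mM ATP plus 0.02 mM ADP added for 60 min at room temperature; ADP-Glo luminescence. Buffer 50 mM Tris pH 7.5, 10 mM MgCl2, 150 mM NaCl; normalized to ATP+ADP and ATP-only controls.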
# [11] = qHTS Assay for Identifying Gametocytocidal Compounds (AID 743244); further: potency means the concentration at half of the fitted maximal effect; details: P. falciparum 3D7 stage III-V gametocytes, alamarBlue, 72 h
# Procedure, shortened: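 Using 20,000 stage III–V 3D7 gametocytes per well, compounds were incubated 72 h under 37 °C/5% CO2. Viability was then assessed by 24 h alamarBlue reduction, measured fluorometrically at 525/598 nm.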
# [12] = molecular target: Calcium and integrin-binding protein 1 (Homo sapiens) (UniProt Q99828); assay: Confirmatory qHTS for Identification of Calcium Integrin Binding Protein 1 (CIB1) Competitor (AID 1508617); details: CIB1 binding competition assay, biochemical qHTS; further: potency means the concentration at half of the fitted maximal effect; nearly all actives have a fitted effect of over 65% in size
# Procedure, shortened: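 Binding competition between test compounds and fluorescent alphaIIb peptide for 1 uM CIB1-GST is monitored by FP at 480/540 nm. Final compound range is up to 114 uM; unlabeled peptide serves as reference competitor.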
# [13] = Primary qHTS for small molecule stabilizers of the endoplasmic reticulum resident proteome: Secreted ER Calcium Modulated Protein (SERCaMP) assay (AID 1508630)
# Procedure, shortened: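 GLuc-SERCaMP-expressing SH-SY5Y cells, pretreated 16 h with compound, are challenged with thapsigargin to empty ER calcium stores; after 4 h, coelenterazine is added directly to the medium and luminescence is imaged.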
# [14] = Confirmatory qHTS for activators (rescue) of SARS-CoV-2 Cytopathic Effect (CPE) (AID 1508606; calls by dose curve; further: potency means the concentration at half of the fitted maximal effect; nearly all actives have a fitted effect of over 70% in size)
# [15] = molecular target: ATP-dependent 6-phosphofructokinase (Trypanosoma brucei brucei) (UniProt O15648); assay: qHTS Assay to Find Inhibitors of T. brucei phosphofructokinase: hit validation (AID 492961)
# Procedure, shortened: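 Luminescence from ADP-Glo reports ADP generated as T. brucei PFK (1.25 nM) phosphorylates 0.5 mM fructose-6-phosphate using 0.1 mM ATP. Reactions ran 45 min at room temperature, pH 8.0.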
# AS120 = assay: qHTS profiling for inhibitors of Plasmodium falciparum proliferation (AID 504749); further: nearly all actives have a fitted effect of over 60% in size; details: P. falciparum in erythrocytes, SYBR Green DNA, 72 h; series mostly up to 28.7 µM
# Procedure, shortened: (§2)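 Readout was DNA-dye fluorescence from lysed cultures, ex 485/em 535 nm. Parasitized red cells had grown 72 h with compound; data scaled between 0.29 uM artemisinin and DMSO wells and corrected using vehicle-only plates.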
# ATS189 = assay: as above; details: P. falciparum in erythrocytes, SYBR Green DNA, 72 h; series mostly up to 28.7 µM
# Procedure, shortened: as §2
# CP203 = assay: as above; details: P. falciparum in erythrocytes, SYBR Green DNA, 72 h; series mostly up to 28.7 µM
# Procedure, shortened: as §2
# DFO2036 = assay: as above; details: P. falciparum in erythrocytes, SYBR Green DNA, 72 h; series mostly up to 28.7 µM
# Procedure, shortened: as §2
# W2 = assay: as above; details: P. falciparum in erythrocytes, SYBR Green DNA, 72 h; series mostly up to 12.8 µM
# Procedure, shortened: as §2
# Chain of Tyrosine-protein kinase Yes (Homo sapiens) (P07947 whole entry, looked up): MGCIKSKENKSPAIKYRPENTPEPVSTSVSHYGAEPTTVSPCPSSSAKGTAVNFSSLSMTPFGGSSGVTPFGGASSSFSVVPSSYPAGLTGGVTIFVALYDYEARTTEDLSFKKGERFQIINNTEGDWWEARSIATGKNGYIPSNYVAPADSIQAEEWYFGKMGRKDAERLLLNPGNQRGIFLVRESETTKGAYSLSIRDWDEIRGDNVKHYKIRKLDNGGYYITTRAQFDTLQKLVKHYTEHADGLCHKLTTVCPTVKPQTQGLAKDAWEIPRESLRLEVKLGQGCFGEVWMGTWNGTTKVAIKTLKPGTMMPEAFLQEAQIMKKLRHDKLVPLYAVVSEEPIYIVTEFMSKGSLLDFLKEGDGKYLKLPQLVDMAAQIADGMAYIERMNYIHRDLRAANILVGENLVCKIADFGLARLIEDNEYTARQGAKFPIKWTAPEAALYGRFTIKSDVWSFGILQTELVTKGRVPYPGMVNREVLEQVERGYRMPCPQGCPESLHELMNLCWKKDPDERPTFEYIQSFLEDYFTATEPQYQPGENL
# Chain of Cytochrome P450 2C19 (Homo sapiens) (P33261 whole entry, looked up): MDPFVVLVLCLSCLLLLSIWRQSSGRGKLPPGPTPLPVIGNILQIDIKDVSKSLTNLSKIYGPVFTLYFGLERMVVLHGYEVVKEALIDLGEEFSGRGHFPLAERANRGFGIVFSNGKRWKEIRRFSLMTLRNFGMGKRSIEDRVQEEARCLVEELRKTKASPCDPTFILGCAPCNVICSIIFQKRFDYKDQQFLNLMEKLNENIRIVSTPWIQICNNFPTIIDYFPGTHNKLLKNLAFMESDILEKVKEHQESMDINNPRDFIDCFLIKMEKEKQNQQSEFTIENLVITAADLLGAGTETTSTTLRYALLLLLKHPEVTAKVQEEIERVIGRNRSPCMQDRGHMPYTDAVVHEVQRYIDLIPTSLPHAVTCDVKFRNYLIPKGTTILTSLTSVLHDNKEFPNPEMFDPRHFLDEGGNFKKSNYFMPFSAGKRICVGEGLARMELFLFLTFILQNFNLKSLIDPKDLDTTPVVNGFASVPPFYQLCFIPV
# Chain of Nuclear receptor subfamily 1 group I member 2 (Homo sapiens) (O75469 whole entry, looked up): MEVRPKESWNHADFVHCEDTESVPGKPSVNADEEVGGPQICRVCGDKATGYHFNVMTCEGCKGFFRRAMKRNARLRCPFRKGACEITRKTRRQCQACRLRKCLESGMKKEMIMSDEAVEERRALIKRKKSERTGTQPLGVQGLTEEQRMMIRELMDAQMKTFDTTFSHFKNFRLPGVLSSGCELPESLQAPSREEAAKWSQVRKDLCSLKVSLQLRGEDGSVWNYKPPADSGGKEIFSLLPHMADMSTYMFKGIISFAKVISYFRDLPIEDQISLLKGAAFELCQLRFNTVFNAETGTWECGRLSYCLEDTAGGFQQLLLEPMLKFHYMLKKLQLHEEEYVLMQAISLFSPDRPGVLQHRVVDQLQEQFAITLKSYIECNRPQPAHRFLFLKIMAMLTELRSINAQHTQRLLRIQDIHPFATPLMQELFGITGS
# Chain of Cytochrome P450 2C9 (Homo sapiens) (P11712 whole entry, looked up): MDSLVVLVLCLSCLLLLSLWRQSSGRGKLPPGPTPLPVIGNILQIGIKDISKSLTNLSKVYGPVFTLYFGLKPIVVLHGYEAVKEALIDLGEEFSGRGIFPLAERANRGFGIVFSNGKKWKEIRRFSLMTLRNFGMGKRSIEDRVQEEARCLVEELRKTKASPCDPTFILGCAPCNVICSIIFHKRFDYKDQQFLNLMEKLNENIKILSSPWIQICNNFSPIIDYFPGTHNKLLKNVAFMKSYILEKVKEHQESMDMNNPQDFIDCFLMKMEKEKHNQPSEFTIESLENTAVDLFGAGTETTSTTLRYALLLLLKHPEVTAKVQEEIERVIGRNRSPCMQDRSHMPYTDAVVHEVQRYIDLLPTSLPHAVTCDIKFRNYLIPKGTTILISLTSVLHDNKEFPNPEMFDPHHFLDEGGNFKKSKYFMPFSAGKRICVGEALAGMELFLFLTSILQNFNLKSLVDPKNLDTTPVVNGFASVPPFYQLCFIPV
# Chain of Nuclear receptor subfamily 1 group I member 3 (Homo sapiens) (Q14994 whole entry, looked up): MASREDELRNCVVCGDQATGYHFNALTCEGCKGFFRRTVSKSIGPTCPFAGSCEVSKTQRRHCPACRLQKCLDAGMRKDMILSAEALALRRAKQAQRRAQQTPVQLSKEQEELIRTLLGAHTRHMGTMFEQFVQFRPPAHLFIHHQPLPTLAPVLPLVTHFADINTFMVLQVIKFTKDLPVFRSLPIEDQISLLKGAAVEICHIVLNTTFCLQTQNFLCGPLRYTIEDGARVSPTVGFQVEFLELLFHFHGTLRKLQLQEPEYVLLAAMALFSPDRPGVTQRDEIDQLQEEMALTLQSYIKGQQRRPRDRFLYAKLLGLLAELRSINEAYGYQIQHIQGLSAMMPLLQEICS
# Chain of ATP-dependent 6-phosphofructokinase (Trypanosoma brucei brucei) (O15648 whole entry, looked up): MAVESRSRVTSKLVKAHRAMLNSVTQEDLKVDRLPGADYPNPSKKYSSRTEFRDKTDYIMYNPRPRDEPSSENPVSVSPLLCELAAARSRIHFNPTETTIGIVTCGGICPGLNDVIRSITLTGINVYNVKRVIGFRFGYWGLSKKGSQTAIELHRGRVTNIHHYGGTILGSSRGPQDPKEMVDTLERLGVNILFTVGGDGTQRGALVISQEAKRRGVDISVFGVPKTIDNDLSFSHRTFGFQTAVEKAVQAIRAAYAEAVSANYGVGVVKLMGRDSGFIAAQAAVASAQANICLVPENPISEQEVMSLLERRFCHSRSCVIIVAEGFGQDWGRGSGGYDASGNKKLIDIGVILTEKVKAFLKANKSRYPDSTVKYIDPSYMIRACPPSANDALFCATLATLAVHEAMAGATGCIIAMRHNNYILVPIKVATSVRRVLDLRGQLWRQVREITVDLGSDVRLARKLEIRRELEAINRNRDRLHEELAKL
# Chain of Calcium and integrin-binding protein 1 (Homo sapiens) (Q99828 whole entry, looked up): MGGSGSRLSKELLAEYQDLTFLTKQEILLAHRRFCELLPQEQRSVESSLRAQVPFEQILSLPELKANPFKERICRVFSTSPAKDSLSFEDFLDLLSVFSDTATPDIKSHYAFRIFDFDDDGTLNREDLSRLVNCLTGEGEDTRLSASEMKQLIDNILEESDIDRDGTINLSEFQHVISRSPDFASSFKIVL
compound,measurement,setting,value
N#CC(O[C@@H]1O[C@H](CO[C@@H]2O[C@H](CO)[C@@H](O)[C@H](O)[C@H]2O)[C@@H](O)[C@H](O)[C@H]1O)c1ccccc1 (stereo not given in full),Potency,[1],inactive
same,Potency,[2],inactive
same,Potency,[3],inactive
same,outcome,[4],inactive
same,Potency,[5],inactive
COC(=O)[C@]12CCC(C)(C)C[C@H]1[C@H]1C(=O)C=C3[C@@]4(C)C=C(C#N)C(=O)C(C)(C)[C@@H]4CC[C@@]3(C)[C@]1(C)CC2,viability (% of control),[6],0.135%
same,"viability, percent of control",[7],1.52%
same,Potency,[8],0.662 µM (active)
same,outcome,[9],inactive
same,outcome,[10],inactive
same,Potency,[11],5.01 µM (active)
same,Potency,[12],10 µM (active)
O=C1/C(=C\c2ccccc2)C[C@@]2(O)[C@H]3Cc4ccc(O)c5c4[C@@]2(CCN3CC2CC2)[C@H]1O5,outcome,[13],inactive
CCCCCCC(C)(C)c1cc(O)c2c(c1)OC(C)(C)C1CC=C(CO)C[C@H]21 (stereo not given in full),Potency,[14],10 µM (active)
CNC(C)[C@@H](O)c1ccc(O)cc1 (stereo not given in full),Potency,[15],inactive
same,Potency,AS120,inactive
same,Potency,ATS189,inactive
same,Potency,CP203,inactive
same,Potency,DFO2036,inactive
same,Potency,W2,inactive
